Experimental data taken from PubChem BioAssay (NCI).
This is part of a sample that, as a whole, favours compounds with a hit. Of some 79,000 tested, about 15% had one in any assay. Activity calls are given as the source filed them. Cut-off read from the data, not from the text of the source: active = growth inhibition above about 70%; inactive = the rest.

Assay: NCI Yeast Anticancer Drug Screen. Data for the rad50 strain (AID 155);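 note: 0% = growth of vehicle-only cultures of the same strain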
Settings: S. cerevisiae rad50 strain growth inhibition; at 50.0 µM; hits give high values
Procedure, shortened: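 Yeast carrying a defined DNA repair defect were exposed to test compounds, and growth was compared with vehicle-treated controls to give percent inhibition.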
For `CC(Oc1ccccc1)C(=O)NNC(=O)OC(C)(C)C` (configuration not stated), the growth inhibition was -0.3% (inactive). For `CC(C)=CCc1ccc2c(c1)CCCN2C`, the growth inhibition was -44.4% (inactive). With `O=C(O)C(O)C(O)C(O)C(O)C(O)CO.[NH-]C1CCCCC1[NH-].[Pt+2]` (configuration not stated) the growth inhibition was -18.3% (inactive). For `COc1ccc(NC(=O)CC(=O)N/N=C(/C)c2cc3cc(N=Nc4ccccc4Cl)ccc3oc2=O)cc1`, the growth inhibition was 11.3% (inactive). For `Cc1cc(C[C@H]2O[C@@H]3OC(C)(C)O[C@@H]3[C@H]3OC(C)(C)O[C@H]32)c2ccccc2n1`, the growth inhibition was -4.6% (inactive). For `O=S1(=O)CC(N2CCCCC2)C=C(c2ccccc2)O1` (configuration not stated), the growth inhibition was 37.1% (inactive). With `Cc1cc2sc(C)[n+](CCCOS(=O)(=O)[O-])c2cc1C` the growth inhibition was -22.6% (inactive). For `COc1ccc(N)c(C(=O)CCNC(C)=O)c1`, the growth inhibition was -23.2% (inactive). In the case of `O=C(Nc1ccccc1Cl)c1ccccc1O`, the growth inhibition is reported as 10.1% (inactive). For `C=C(C)C#CC(O)(C(=O)OC1CCN(C)CC1)C(C)C` (configuration not stated), the growth inhibition was -7.95% (inactive). In the case of `O=[N+]([O-])c1ccc(-c2nnn(Cc3ccco3)c2N2CCCCC2)cc1`, the growth inhibition is reported as 69.6% (inactive). For `O=[N+]([O-])c1cc2no[n+]([O-])c2cc1N1CCOCC1`, the growth inhibition was 98.8% (active). With `c1ccc2cc(N=NNc3ccc4ccccc4c3)ccc2c1` the growth inhibition was 63.6% (inactive). In the case of `CCC(Nc1nncs1)Nc1nncs1`, the growth inhibition is reported as -21.9% (inactive). For `CC(=O)NC(Cc1ccc(C)cc1)C(=O)O` (configuration not stated), the growth inhibition was 3.35% (inactive). In the case of `CSCCC(Nc1ncnc2nc[nH]c12)C(=O)O` (configuration not stated), the growth inhibition is reported as -9.7% (inactive). With `CCOC(=O)c1c(-c2ccc([N+](=O)[O-])cc2)c(C#N)n(-c2ccccc2)c1C` the growth inhibition was -1.25% (inactive).
